# In PubChem BioAssay AID743364 (National Center for Advancing Translational Sciences (NCATS), 2014):
# A number with no mark means an inactive call. The call rests on the fitted dose curve; in most records, active means well fitted curve in the direction sought with a large enough effect; inactive means no such curve, though single readings can be large or run the other way.
# Assay: qHTS profiling of inhibitors of Plasmodium falciparum (3D7) proliferation (acoustic dispense)
# Details: P. falciparum 3D7 in erythrocytes, SYBR Green, 72 h; series mostly up to 49.8 µM; activity change: at the top concentration
# Description: Plasmodium falciparum is a virulent malarial parasite that kills 1-2 million people worldwide each year. Transmitted by mosquitoes, the sporozoite form of the parasite enters the blood stream to infect hepatocytes, where they become merozoites that infect red blood cells (erythrocytes). Within erythrocytes, merozoites begin a […] cycle of growth and division, after which the parasite is released to infect new red blood cells. Gametocytes, which form within erythrocytes as well, circulate in the bloodstream and are ingested by the mosquito, thereby completing the life cycle. To profile malarial isolates for differential chemical responses and to identify inhibitors of malarial growth, an assay that measures P. falciparum growth and replication within erythrocytes was employed. This assay uses a DNA binding fluorescent dye (SYBR Green) to detect parasite DNA following cell lysis. Because mature erythrocytes lack DNA, only Plasmodium-derived DNA is detected.
# The SYBR Green viability assay was adapted from a method described previously (Plouffe et al., 2008). For screening 3 ul culture medium was dispensed into 1536 well black clear bottom plates (Aurora Biotechnologies) using a Multidrop Combi (Thermo Fisher Scientific Inc.), 23 nL of compounds in DMSO were added by an acoustic dispenser (EDC Biosystems), and 5 ul of erythrocytes infected with P. falciparum (0.3% parasitemia, 2.5% hematocrit final concentration) were added. The plates were incubated at 37 C in a humidified incubator in 5% CO2 for 72 h, and 2 ul lysis buffer (20 mM Tris HCl, 10 mM EDTA, 0.16% saponin, 1.6% triton X, 10X SYBR Green I supplied as 10,000X […] by Invitrogen) was added to each well. The plates were mixed for 25 sec with gentle shaking and incubated overnight at room temperature in the dark. The following morning, fluorescence intensity at 485(14) nm excitation and 535(25) nm emission wavelengths was measured on an EnVision (Perkin Elmer) plate reader. Plate reads were normalized relative to the control inhibitor (0.29 uM artemisinin) and vehicle (DMSO) wells present on each plate and then corrected by an algorithm using vehicle-only control plates at the beginning and end of the compound plate stack.
row,Compound,activity change
1,CC(=Cc1csc(C)n1)[C@@H]1C[C@H]2O[C@@H]2CCC[C@H](C)[C@@H](O)[C@@H](C)C(=O)C(C)(C)[C@@H](O)CC(=O)O1,0.503%
2,O=c1[nH]c2ccc(Cl)cc2c(N[C@@H]2CN3CCC2CC3)c1-c1nc2ccccc2[nH]1,0.942%
3,COC1=CC(C)=C[C@@H](C)[C@@H](O)[C@@H](C)CC(C)=CC=C[C@H](OC)[C@H]([C@@H](C)[C@@H](O)[C@H](C)[C@@]2(O)C[C@@H](O)[C@H](C)[C@@H](C(C)C)O2)OC1=O,1.19%
4,C[C@H]1CCCC=CC2C[C@H](O)C[C@@H]2[C@H](O)C=CC(=O)O1 (stereo not given in full),-0.681%
5,CO[C@H]1CCC(O[C@H]2C[C@H]([C@]3(C)CC[C@]4(C[C@H](O)[C@@H](C)[C@@H]([C@@H](C)C=C(C)C(=O)[C@H](C)C[C@H](C)C(=O)O)O4)O3)O[C@]3(O[C@@H]([C@H]4O[C@@](O)(CO)[C@H](C)C[C@H]4C)C[C@H]3C)[C@H]2C)O[C@H]1C (stereo not given in full),-0.523%
6,O=C(C[C@@H]1NCCC[C@@H]1O)Cn1cnc2ccccc2c1=O,-1.69%
7,CC(C)(N)CNC(=O)CC1CCC2(CC1)OOC1(O2)C2CC3CC(C2)CC1C3 (stereo not given),0.389%
8,CC=C(C)C(=O)N[C@@H](c1ccccc1)[C@@H](O)C(=O)O[C@H]1C[C@@]2(O)[C@@H](OC(=O)c3ccccc3)[C@@H]3[C@]4(OC(C)=O)CO[C@@H]4C[C@H](O)[C@@]3(C)C(=O)[C@H](OC(C)=O)C(=C1C)C2(C)C,1.68%
9,C[C@]12O[C@H](C[C@@]1(O)C(=O)O)n1c3ccccc3c3c4c(c5c6ccccc6n2c5c31)CNC4=O,0.751% [at 4.15 µM]
10,CC1=C(O)C(=O)C=C2C1=CC=C1[C@@]2(C)CC[C@@]2(C)[C@@H]3C[C@](C)(C(=O)O)CC[C@]3(C)CC[C@]12C,2.81%
11,CC(=O)Nc1nnc(S(N)(=O)=O)s1,67.7%
12,COC(=O)[C@@]1(OC)C[C@@H]2O[C@@]1(C)n1c3ccccc3c3c4c(c5c6ccccc6n2c5c31)C(=O)N(C)C4,0.473% [at 16.5 µM]
13,CN1C(=O)C[C@H](C(=O)N[C@@H](Cc2cnc[nH]2)C(=O)N2CCC[C@@H]2C(N)=O)NC1=O,94.2%
14,C[C@@H]1C[C@@H]([C@H](O)CC2CC(=O)NC(=O)C2)C(=O)[C@@H](C)C1,-0.385%
15,CC(=O)N(O)CCCP(=O)(O)O,9.16%
